Results taken from PubChem BioAssay AID1076 (NMMLSC, 2008).
The source made the active and inactive calls.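 The calls were made as follows: active = cell event count below 40, meaning activity score above 60 where score is 100 minus count; inactive = the rest.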

Experiment: cytotoxicity in LNCaP prostate cells – cell-based, cell event count, single point, cytotoxicity control for prostate differentiation activator project, confirmation (AID 1076);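 also: counts scatter-gated live cells after medium removal discards detached dead cells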
Settings: LNCaP cell loss, flow cytometry event count, 4 d, stronger effect = lower value

Compound | cell event count (at 100 µM) | cell event count (event count, at 10 µM)
CC(C)(C)c1ccc(C(O)CCCN2CCC(C(O)(c3ccccc3)c3ccccc3)CC2)cc1 (stereo not drawn) | 12 (inactive) | 90
Cc1ccccc1-c1nc(CN2CCC(C(=O)NCc3cccnc3)CC2)c(C)o1 | 268 (inactive) | 208
COc1ccc(Cc2n[nH]c(=O)c3ccccc23)cc1OC | 207 (inactive) | 111
CCc1nnc(NC(=O)CSc2nc3ccccc3s2)s1 | 209 (inactive) | 142
O=C(Cc1coc(-c2ccc(F)cc2)n1)N1CCOCC1 | 217 (inactive) | 71.5
CCN(CCNC(=O)C1CCCN(Cc2nc(-c3ccc(OC)cc3)oc2C)C1)c1ccccc1 (stereo not drawn) | 18 (inactive) | 146
CCOC(=O)c1c(C)n(C)c2ccc(OCC(O)CNC(CC)CO)cc12 (stereo not drawn) | 99 (inactive) | 88.5
CN(C(=O)c1ccccn1)c1nnc(-c2cccnc2)s1 | 168 (inactive) | 240
CCN1CCN(c2ncc(C(=O)Nc3cc(Cl)c(OC)cc3OC)c3ccccc23)CC1 | 41 (inactive) | 301
COc1cc2nc(N3CCN(C(=O)C4COc5ccccc5O4)CC3)nc(N)c2cc1OC (stereo not drawn) | 5 (inactive) | 124
O=C(Nc1cccc(Cl)c1)N1CCN(Cc2ccccc2)CC1 | 42 (inactive) | 132
Cn1c(C(=O)NCCC2=CCCCC2)cc2c(=O)n3ccccc3nc21 | 191 (inactive) | 132
Cc1ccccc1Cn1cnc2c(cnn2C(C)(C)C)c1=O | 13 (inactive) | 85
CCN1CCN(c2cc(C)c3cc(NC(=O)c4ccc(Br)o4)ccc3n2)CC1 | 36 (inactive) | 233
